In PubChem BioAssay AID588726 (The Scripps Research Institute Molecular Screening Center, 2011):
In all, about 360,000 compounds went through this assay and about 8,200 (2.3%) were called active. Shown is part of a subset that was picked to be rich in actives. A number with no mark means an inactive call. Rule as the data show it: active = inhibition above about 27%; inactive = the rest.

target: Fructose-bisphosphate aldolase (Mycobacterium tuberculosis (strain ATCC 25618 / H37Rv)) (UniProt P9WQA3); test: Mtb FBA enzyme inhibitors, primary screen, biochemical, fluorescence, strain H37Rv (AID 588726);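 also: 0% = vehicle and 100% = reference inhibitor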; details: purified M. tuberculosis FBA, fluorescence read-out, at 1 µM, stronger effect = higher value
Sequence (P9WQA3 whole entry, looked up): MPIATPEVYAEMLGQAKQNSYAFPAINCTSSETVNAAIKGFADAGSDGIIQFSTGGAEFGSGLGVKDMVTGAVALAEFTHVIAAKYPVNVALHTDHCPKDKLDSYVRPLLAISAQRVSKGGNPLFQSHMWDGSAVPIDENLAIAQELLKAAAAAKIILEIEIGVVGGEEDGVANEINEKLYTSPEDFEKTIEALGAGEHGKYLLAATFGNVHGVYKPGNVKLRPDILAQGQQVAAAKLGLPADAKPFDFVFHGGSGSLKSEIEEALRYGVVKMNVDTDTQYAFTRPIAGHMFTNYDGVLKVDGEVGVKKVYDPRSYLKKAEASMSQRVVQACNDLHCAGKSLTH

SMILES	inhibition
COC(=O)c1cnn2c(C(F)(F)F)cc(-c3ccco3)nc12	14%
CN1CCC2(CC1)NC(=O)NC2=O	0.25%
O=C(Nc1ccccc1C(=O)N1CCOCC1)C1CCC(=O)N1C1CCCC1 (stereo not drawn)	0.4%
C=Cc1ccc(C(=O)N2CCCC(CCC(=O)N3CCN(c4ccccn4)CC3)C2)cc1 (stereo not drawn)	-0.65%
CCOCCCN(C)C1CCN(C(=O)c2oc3ccccc3c2NC(=O)Cc2cccc([N+](=O)[O-])c2)CC1	-1.05%
O=C(CSc1nc2c(cnn2-c2ccc(F)cc2)c(=O)[nH]1)N1CCCCCC1	2.6%
O=S(=O)(c1ccc(Br)cc1)n1ccc2ccccc21	-4.37%
N#Cc1nc(-c2ccc(OCc3ccccc3)cc2)oc1NCCCN1CCOCC1	92.7% (active)
COCCNC(=O)C1CCN(S(=O)(=O)c2ccc3c(c2)OCCO3)CC1	-1.67%
CCCOc1ccc2c3c(c(=O)oc2c1OCCC)CCC3	16%
N#Cc1ccc(C(c2ccc(C#N)cc2)n2cncn2)cc1	2.3%
Cn1nc(C(C)(C)C)c([N+](=O)[O-])c1C(N)=O	1.86%
Cc1coc2c1c(C)cc1oc(=O)c(CC(=O)NCC(=O)N[C@H](C(=O)O)C(C)C)c(C)c12	105% (active)
COC(=O)NNC(=O)C1CCC(C)CC1 (stereo not drawn)	1.9%
O=C(CN(Cc1ccc(Br)cc1)S(=O)(=O)c1ccccc1)NCc1ccncc1	3.05%
CCN1CCN(C(=O)c2ccc(CN(c3ccc(C)c(C)c3)S(C)(=O)=O)cc2)CC1	-1.53%
O=C(CN1CCN(S(=O)(=O)c2ccc(Cl)s2)CC1)N1CCCCC1	5.01%
Nc1ccccc1C(=O)NC1CCCCNC1=O (stereo not drawn)	68.5% (active)
COC(=O)C1=C(N)Oc2cc(C)[nH]c(=O)c2C1c1ccc(Cl)cc1 (stereo not drawn)	-1.06%
O=C(CC(n1cncn1)C(Cl)(Cl)Cl)c1ccc([N+](=O)[O-])cc1 (stereo not drawn)	5.32%
COc1ccc(-c2c(-c3cc(OC)cc(OC)c3)n(C)c3ccc(-c4ccn[nH]4)cc23)cc1	41.1% (active)
COc1ccccc1CN1CCNC(=O)C1CC(=O)N(C)CC1CCOCC1 (stereo not drawn)	0.79%

SMILES	inhibition
COc1ccc(CN(C)C(=O)c2cc(-c3ccc(C)cc3C)nc3ccccc23)c(OC)c1OC	-0.53%
CCOC(=O)CNC(=O)CSc1ncccc1-c1nc2ccccc2[nH]1	8.03%
Cc1ccc(S(=O)(=O)c2nc(NCCCn3ccnc3)sc2Cl)cc1	0.32%
CC(C)OC(=O)c1ccc(COc2ccc3ccc(=O)oc3c2)o1	17.9%
CCOC(=O)c1c(C)oc2cc(Br)c(OCC(N)=O)cc12	5.33%
CCC(O)C1CCN(Cc2cn(-c3ccc(OC)cc3)nc2-c2cccc(F)c2)CC1 (stereo not drawn)	23.7%
Cc1cc(C)c2[nH]c(=O)c(CN(Cc3ccccc3)C(=S)NCCCN(C)C)cc2c1	5.66%
CC(C)c1ccc(S(=O)(=O)N2CCN(C(=O)c3ccc(N4CCCC4)c([N+](=O)[O-])c3)CC2)cc1	-2.26%
Cc1nc(N=C(N)N)nc2c(C)cccc12	8%
CC(C)C(=O)Nc1oc(-c2ccccc2)cc1C#N	1.2%
c1ccc2cc(CCCc3cc4ccccc4cn3)ncc2c1	5.36%
O=c1c(-c2ccccc2)coc2c(CN3CCOCC3)c(O)ccc12	36.3% (active)
CC(C)(C)N1CC(c2nc3ccccc3n2Cc2ccc(F)cc2)CC1=O (stereo not drawn)	-9.37%
COc1cccc(NC(=O)CN(C)C(C)C(=O)Nc2ccc(C#N)cc2)c1 (stereo not drawn)	1.24%
CC(C)=CCN1CCN(Cc2ccc(Oc3ncccn3)cc2)CC1CCO (stereo not drawn)	0.18%
CN(CC(=O)Nc1ccccc1C(F)(F)F)C(=O)Cc1ccccc1F	-1.8%
CCOC(=O)c1cc(C)sc1NC(=O)C1CCC1	4.25%
COc1ccccc1NC(=O)COC(=O)COc1ccccc1F	-0.62%
CC1(C)C(=O)CCC2(C)C1=CCC1C2C(=O)CC2(C)C1CCC2(O)C(=O)CO (stereo not drawn)	1.52%
C[C@@H]1CN([C@@H](C)CO)C(=O)CCCn2cc(nn2)CO[C@H]1CN(C)S(=O)(=O)c1ccc(-n2cccn2)cc1	-4.05%
COc1ccc2c(c1)CCc1cn3ncc(C#N)c3nc1-2	522% [above what the read-out allows, likely interference] (active)
CC12CCC(C(=O)N(CCC#N)CCC#N)(CC1=O)C2(C)C (stereo not drawn)	1.36%

SMILES	inhibition
CCCCc1nc(NCc2ccccc2)c(C#N)c2c1CCCC2	0.15%
Cc1c(CCC(=O)O)c(=O)oc2cc(OCc3ccc(Br)cc3)ccc12	46.6% (active)
Cc1ccc(-n2c(=O)c(C#N)cc3c(=O)n4ccccc4nc32)cc1C	67% (active)
CC(C)c1ccc(C(=O)OC2CCOC2=O)cc1 (stereo not drawn)	-2.02%
O=C(O)c1n[nH]nc1-c1ccccc1	113% (active)
Cc1cc(C)nc(Nc2n[nH]c(-c3ccccc3N)n2)n1	15.2%
CC1(C(=O)Nc2cccc3c2CCCC3)CCN1C(=O)CCc1ccc(Cl)cc1Cl (stereo not drawn)	0%
Cc1cc(OCC(=O)Nc2nccs2)c2c(C)c(C)c(=O)oc2c1	5.31%
CC(C)NC(=O)C(=O)NCCN1CCN(S(=O)(=O)c2ccc(Cl)cc2)CC1	2.59%
O=C(Nc1ccc2nccnc2c1)c1ccco1	50.1% (active)
Cc1cc(=O)oc(C)c1C(=O)NC1CC(C)(C)NC(C)(C)C1	0.07%
CCCCCC(=O)Nc1ccc(-c2cn3cccnc3n2)cc1	131% (active)
COc1cccc(NC(=O)CN(C)CC(=O)Nc2ccc3c(c2)CCC3)c1	55.8% (active)
FC(F)(F)c1ccc(-c2cccc3c2C2CC3CCN2Cc2ccccc2)cc1 (stereo not drawn)	4.42%
N#CC1(C#N)C(C(=O)C23CC4CC(CC(C4)C2)C3)C12CCOCC2 (stereo not drawn)	1.25%
CCCNC(=S)NC1CC2CCCC(C1)N2CC(C)C (stereo not drawn)	0.49%
O=C(Nc1ccc(Cl)cn1)c1ccccc1-c1ccccc1	-2.1%
Cc1cc(Nc2cc(N3CCN(C)CC3)nc(Sc3ccc(NC(=O)C4CC4)cc3)n2)n[nH]1	0.5%
CCC(C)NCC(=O)Nc1ccc([N+](=O)[O-])cc1C(=O)Nc1ccccc1F (stereo not drawn)	-4.2%
CCCSc1nc(NCc2ccco2)c2c3c(sc2n1)COC(C)(CC)C3 (stereo not drawn)	2.94%
CC(=O)c1c(OCC(=O)N(C)C2CCCCC2)ccc2c(C)cc(=O)oc12	9.58%
Cc1nc2ccc(NC(=S)N3CCC(C)CC3)cc2nc1C	5.9%

SMILES	inhibition
O=C(NCc1ccccc1)c1ccc(CNc2c(N3CCCC3)c(=O)c2=O)cc1	4.44%
COc1ccc(CCNC(=O)C(=O)Nc2ccc3nc4n(c(=O)c3c2)CCCCC4)cc1OC	-5.38%
Cc1nc(-c2ccccc2)cn2c1nc1ccccc12	119% (active)
CCC(=O)Nc1c(S(=O)(=O)c2ccccc2)c2nc3ccccc3nc2n1Cc1ccccc1	71.7% (active)
O=C(NNC(=S)NC1CC2CCC1C2)c1ccc(Cl)cc1 (stereo not drawn)	-1.27%
O=C(c1cc(-c2ccco2)nc2ccccc12)N(Cc1nnc(-c2ccc(Cl)cc2)o1)C1CC1	46.8% (active)
COc1ccc2[nH]c3nc(SCC(=O)NC4CC4)nnc3c2c1	-8.79%
O=C(OCc1cn([C@@H]2C[C@H](c3ccc(Cl)cc3)N(Cc3cccs3)C[C@H]2O)nn1)c1ccccc1	0.72%
O=S(=O)(c1cccc(C(F)(F)F)c1)N1c2ccccc2-n2cccc2C1c1cccnc1 (stereo not drawn)	-0.16%
Cn1c(-c2ccc(C(=O)c3ccccc3)s2)nc2ccccc21	1.32%
CCn1c(SCC(=O)Nc2nc(C)cs2)nnc1C(C)NC(=O)c1ccccc1 (stereo not drawn)	0.82%
O=Cc1c(N2CCN(c3cccc(Cl)c3)CC2)nc2ccccn2c1=O	6.06%
CCCN(C(=O)COC(=O)CNS(=O)(=O)c1ccc(NC(C)=O)cc1)C1CCS(=O)(=O)C1 (stereo not drawn)	1.9%
CCC(C)(C)C1CCC(=NNC(=O)c2ccc(Br)o2)CC1 (stereo not drawn)	-1.67%
CC(C)(C)C(=O)Nc1cccc(-c2ccc[nH]2)n1	29.7% (active)
CC(C)n1c(-c2cccs2)nc2ccccc21	32.3% (active)
COC(=O)C1C(=O)CC(C)(O)C(C(=O)OC)C1c1ccc2c(c1)OCO2 (stereo not drawn)	0.24%
COc1ccc(CCN2C(=O)CC(N3CCC(C(N)=O)CC3)C2=O)cc1OC (stereo not drawn)	-1.48%
CCOC(=O)N1CCC(NC(=O)Cc2cn(C)c3ccccc23)CC1	11%
O=C(NCCc1ccccc1)C(=O)NCC1OCCN1S(=O)(=O)c1cccs1 (stereo not drawn)	0.89%
CCCNC(=O)NC(=O)COC(=O)CC(NC(N)=O)c1ccc(Cl)cc1 (stereo not drawn)	-6.17%
O=C(Nc1ccc(F)cc1)c1cccnc1N1CCOCC1	1.16%
